High-throughput results deposited in PubChem by Broad Institute.
Tg IFNy HTS: T. gondii growth inhibition under IFN-gamma. Toxoplasma gondii growth in IFN-gamma-treated host cells; stronger effect = lower value. activity change, negative = inhibition, % (no concentration beside the values). hit rate 3.8% among 69,000. AID 1259416; in the data active = activity change below about -70%, passing the limit was not always enough;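 also: host cells are HeLa cells infected with Toxoplasma gondii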
* hit, by the source's call. This is one part of a sample in which hits are shown more often than they occur.

SMILES | Tg IFNy HTS
Cc1ccc(F)cc1-n1c(-c2ccn[nH]2)n[nH]c1=O | 8
Cc1ccc(-c2nc(C)c(CCNC(=O)C(=O)Nc3ccc(C)c(C)c3)s2)cc1 | -16
Cc1oc(-c2ccc(NC(=O)c3cccc(F)c3)cc2)nc1Cn1cccn1 | -87*
O=C1C[C@H](c2ccccc2)C(=O)N[C@@H](c2ccccc2)C/C=C\C[C@@H](c2ccccc2)N1 | 8
c1ccc(-c2cc3ncnc(N4CCSCC4)c3s2)cc1 | -99*
CC(=O)c1cc([N+](=O)[O-])c(Sc2ccc(F)cc2F)s1 | -72*
COc1ccc(O)c(-c2nc3c(C(C)(C)C)cc(C(C)(C)C)c(O)c3o2)c1 | -119*
COc1ccccc1-c1[nH]n2c(=O)cc(-c3n[nH]c4c3CCC4)nc2c1C | 15
Cc1nc(-c2ccccc2)c(C(=O)N(C)Cc2snnc2C)s1 | 9
CCn1c(CC2CCNCC2)nn(CC2CC(c3ccccc3)=NO2)c1=O (configuration not stated) | -3
CCc1cccc(Nc2nc(-c3ccc(OC)cc3)nc3ccccc23)c1 | -19
C[C@H](NC(=O)C[C@H]1CC[C@H]2[C@@H](COc3ccc(NS(=O)(=O)c4ccc(Cl)cc4)cc3C(=O)N2C)O1)c1ccccc1 | -37
O=C(NC1CCCN(C(=O)c2cccs2)C1)c1cccc2ccnn12 (configuration not stated) | 66
Cc1cc(NCc2cc(-c3ccccn3)no2)nc(-c2cccnc2)n1 | -2
CC(C)(C)C1CCc2[nH]nc(C(=O)Nc3cccc(Cn4cncn4)c3)c2C1 (configuration not stated) | 0
COc1cccc(-c2nc3c(s2)CN(S(=O)(=O)c2cc(C)c(C)cc2C)CC3)c1 | -51
Cc1cccc(-c2nc(C)c(CCNS(=O)(=O)c3ccc(-c4ccccc4)cc3)s2)c1 | -84*
O=c1c2ccccc2n(Cc2ccc(F)cc2)c2ccccc12 | -81*
COc1ccc(NC(=O)c2ccco2)cc1NC(=O)c1sc2ccccc2c1Cl | -7
COc1cc(Cl)ccc1C(=O)NCC1CCCN(C)C1 (configuration not stated) | -2
CC(C)CC(=O)Nc1ccc2c(c1)CCC(=O)N2CC(C)C | -15
COc1cccc(-c2ccc(NC(=O)Cn3c(C)cc(O)cc3=O)cc2)c1 | 24
O=C(Nc1ccc(OC(F)(F)F)cc1)c1cscc1Sc1ccc(Cl)cc1 | -52
CN1C(=O)c2cc(NC(=O)c3ccc(C(F)(F)F)cc3)ccc2OC[C@H]2O[C@@H](CC(=O)NCc3ccc4c(c3)OCO4)CC[C@H]21 | -28
N#C[C@H]1[C@H](c2ccccc2)[C@H](CO)N1C(=O)c1ccc2c(c1)OCO2 | 1
SMILES | Tg IFNy HTS
CO[C@H](CN(C)S(=O)(=O)c1cn(C)cn1)[C@H](C)CN(C(=O)Nc1ccc(C(F)(F)F)cc1)[C@H](C)CO | -50
O=C(CCc1cccnc1)N1CCC2(CN(Cc3cccc(Cl)c3)C2)C1 | 16
NS(=O)(=O)c1ccc(NC(=O)Nc2ccc(F)cc2)cc1 | 25
O=C(NCCc1csc(-c2ccc(Cl)cc2)n1)c1ccco1 | -81*
O=c1sc2ccccc2n1CCCOc1ccccc1 | -10
Cc1cc(-c2nccn2CCn2ccnc2)cc(C)c1O | -1
Clc1ncnc2sc(-c3ccccc3)cc12 | 62
CC(C)N(C(=O)Cn1nc(-c2cccc3ncccc23)oc1=O)C(C)C | -5
CCOC(=O)CNc1nc(C(C)(C)C)nc2c1cnn2C | -4
COc1ccc2c3c([nH]c2c1)[C@H](CO)N(Cc1ccc2c(c1)OCO2)CC31CCN(C(=O)Nc2c(C)noc2C)CC1 | -13
O=C(C[C@H]1CC[C@@H]2NC[C@H](O)COC[C@H]2O1)N1CCc2ccccc2C1 | -14
Cn1cccc1C(=O)N1CCC2(CC1)NC(=O)CC2c1ccncc1 (configuration not stated) | 6
CC(C)CNC(=O)c1ccc2nnc(C3CCN(C(C)C)C3)n2c1 (configuration not stated) | -14
Cc1noc(C)c1NC(=O)N1C[C@H](O)COC[C@H]2O[C@@H](CC(=O)N[C@H]3CCN(Cc4ccccc4)C3)CC[C@@H]21 | 15
CNC(=O)c1ccc(-c2nc(CN3CCN(S(=O)(=O)c4c(C)cc(C)cc4C)CC3)c(C)o2)cc1 | -96*
CN(C)C(=O)c1ccc(-c2ccccc2-c2ccccc2)nc1 | 7
CCc1ccc(-c2cc3c(=O)n(Cc4nc(-c5cc(Br)ccc5OC)oc4C)ccn3n2)cc1 | 195
CN(C)CC/C=C1/c2ccccc2Sc2ccc(Cl)cc21 | -62
CCCCCOC(=O)Nc1nc(=O)n([C@@H]2O[C@H](C)[C@@H](O)[C@H]2O)cc1F | -53
COc1ccc(CNc2n[nH]c(=S)s2)cc1 | 408
OCCN1CCN(CCCN2c3ccccc3C=Cc3ccccc32)CC1 | 17
CC(C)COC(=O)c1nc(Cl)c(Cl)c(N)c1Cl | -96*
CN(C)C(=O)N1Cc2nc(C(=O)NCc3cccc(F)c3)oc2C1 | 7
COc1cc2c(cc1OC)C(Nc1ccc(I)cc1)=NC1(CCCC1)C2 | -98*
CN1CCOC2(CCCN(C(=O)Cc3ccccc3)C2)C1 (configuration not stated) | -21
SMILES | Tg IFNy HTS
CCOc1cccc(C2c3[nH]c4ccccc4c3CCN2C(=O)c2cccc(N(C)C)c2)c1 (configuration not stated) | 408
O=C(CC1N=C2c3ccccc3N=C(SCc3ccccc3F)N2C1=O)NCc1ccc(F)cc1 (configuration not stated) | -23
C[C@H](CO)N1C[C@H](C)[C@H](CN(C)Cc2ccccc2C(=O)O)Oc2cc(-c3ccc(F)cc3)ccc2S1(=O)=O | 65
CCOc1ccc(-c2nc3c(s2)CN(S(=O)(=O)c2cccc(F)c2)CC3)cc1 | 33
COc1ccc(CNC(=O)Cn2c(=O)n(Cc3ccc(F)cc3)c(=O)c3ccccc32)cc1 | -73*
O=c1[nH]c2ccccc2c2oc(-c3ccccc3)nc12 | 7
CCOCc1ncn2c1CN(C(=O)Nc1cccc(F)c1)CC2 | -12
Cc1ccc(S(=O)(=O)Nc2ccc3c(c2)C(=O)N([C@@H](C)CO)C[C@H](C)[C@H](CN(C)Cc2ccc(C(F)(F)F)cc2)O3)cc1 | -57
C[C@@H]1CN([C@@H](C)CO)C(=O)CCCn2nncc2CO[C@H]1CN(C)C(=O)c1ccc(N2CCN(C)CC2)cc1 | -87*
O=c1cc(CSc2nc3ccccc3o2)[nH]c2nc3ccccc3n12 | -97*
CCOc1ccc(NS(=O)(=O)c2ccc(NC(=O)c3cccs3)cc2)cc1 | 2
Cc1ccc(-c2nc(Cn3nnc(C(=O)NCc4ccc5c(c4)OCO5)c3C)c(C)o2)cc1 | -45
NC(=O)c1cncc(Oc2cc(F)c(CN3CCCC3)c(F)c2)n1 | -7
COc1ccc(CCNc2ncnc3c2cnn3-c2ccccc2)cc1OC | 21
CC(=O)NC(c1nccs1)C1CCN(C(=O)c2cccnc2C)CC1 (configuration not stated) | 29
Cc1ccccc1-c1nc(Cn2nnc(C(=O)Nc3cccc(Cl)c3C)c2C)c(C)o1 | 271
Cc1ccc(Nc2nc(Nc3ccc(C)cc3)nc(Sc3nncn3C)n2)cc1 | -75*
CO[C@H]1CC[C@H]2CCOc3ccc(C#N)cc3C(=O)N(C)C[C@H](c3ccccc3)CC(=O)N(C)C[C@H]1O2 | -4
CN(C)[C@@H]1c2ccccc2[C@@H]2CN(Cc3ccsc3)C[C@@H]12 | -11
COc1ccc(NC(=O)N2CCc3nc(-c4ccccc4)sc3C2)c(OC)c1 | 26
